PINK1 modulator = modulators of PINK1 expression; 410,000 tested, 0.2% active; PINK1 immunofluorescence, high-content cytometry, 24 h; AID 624263; Potency, µM (doses to about 76.6 µM), for inactives: top-dose activation (PINK1 increase), hits mostly activators; active = well fitted activation curve with a large enough effect; inconclusive = small, poorly fitted or top-dose-only effect; cell line not stated here; note: % of control where 0% means no effect; nearly all actives have a fitted effect of over 65% in size
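PINK1 protein, normally rapidly degraded, was detected by immunofluorescence after 24 hour compound treatment of a stable cell line. Titration data (5 concentrations) came from laser-scanning cytometry, with CCCP-treated wells as controls.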
MCF10A rerep = inducers of DNA re-replication in MCF 10A breast cells; MCF 10A DNA re-replication, Hoechst nuclear intensity, 48 h; 350,000 tested, 2.9% active; Potency, µM (top dose mostly 46.1 µM), for inactives: at the top dose activity, positive = re-replication, actives largely listed as activators; note: % of control where 0% means no effect; nearly all actives have a fitted effect of over 50% in size
KB-V1 cytotox = kills drug-selected multidrug resistant KB-V1 cells; KB-V1 MDR cells viability, CellTiter-Glo, 72 h; Potency, µM (titrated, usually from 46.1 µM), most hits filed as cytotoxic; 400,000 tested, 3.4% active; AID 1347076; note: % is set by controls: 0 for no effect and ±100 for the full control effect; nearly all actives have a fitted effect of over 60% in size
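Following 72 h at 37 degrees C with compound, KB-V1 cell viability was read by CellTiter-Glo luminescence, medium being phenol-red-free DMEM plus 10% FBS; concentration-response parameters came from normalized, curve-fitted qHTS data.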
SW480 rerep = inducers of DNA re-replication in SW480 colon cancer cells. SW480 DNA re-replication, Hoechst DNA content imaging, 48 h. Potency, µM (doses to about 46.1 µM), without a hit: top-dose re-replication activation, actives largely listed as activators. 340,000 tested, 1.8% active; note: % of control where 0% means no effect; nearly all actives have a fitted effect of over 55% in size
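Image-based read-out: total Hoechst fluorescence of nuclei (405 nm excitation, 500-530 nm emission), with hits raising the fraction of high-intensity nuclei. SW480 colon cells incubated 48 hr with compounds at 37 C.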
KB-3-1 cytotox = kills parental KB-3-1 adenocarcinoma cells; KB-3-1 viability, CellTiter-Glo ATP luminescence, 72 h; Potency, µM (doses to about 46.1 µM), hits mostly cytotoxic; 400,000 tested, 1.4% active; AID 1347075; note: % is set by controls: 0 for no effect and ±100 for the full control effect; nearly all actives have a fitted effect of over 60% in size
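Cells are dispensed, compounds pinned in, plates held at 37 °C for 72 h, then CellTiter-Glo is added and luminescence read after 10 minutes. Cell line: parental KB-3-1 in phenol-red-free DMEM, 10% FBS.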
ALOX12 inh = inhibitors of human 12S-lipoxygenase ALOX12 | Potency, µM (highest dose often 108 µM), without a hit: top-dose activity change, negative = inhibition, usual class: inhibitors | purified 12hLO, xylenol orange hydroperoxide absorbance | 580,000 tested, 1.1% active | AID 1671190; note: % is set by controls: 0 for no effect and ±100 for the full control effect
Target sequence (P18054 whole entry, looked up): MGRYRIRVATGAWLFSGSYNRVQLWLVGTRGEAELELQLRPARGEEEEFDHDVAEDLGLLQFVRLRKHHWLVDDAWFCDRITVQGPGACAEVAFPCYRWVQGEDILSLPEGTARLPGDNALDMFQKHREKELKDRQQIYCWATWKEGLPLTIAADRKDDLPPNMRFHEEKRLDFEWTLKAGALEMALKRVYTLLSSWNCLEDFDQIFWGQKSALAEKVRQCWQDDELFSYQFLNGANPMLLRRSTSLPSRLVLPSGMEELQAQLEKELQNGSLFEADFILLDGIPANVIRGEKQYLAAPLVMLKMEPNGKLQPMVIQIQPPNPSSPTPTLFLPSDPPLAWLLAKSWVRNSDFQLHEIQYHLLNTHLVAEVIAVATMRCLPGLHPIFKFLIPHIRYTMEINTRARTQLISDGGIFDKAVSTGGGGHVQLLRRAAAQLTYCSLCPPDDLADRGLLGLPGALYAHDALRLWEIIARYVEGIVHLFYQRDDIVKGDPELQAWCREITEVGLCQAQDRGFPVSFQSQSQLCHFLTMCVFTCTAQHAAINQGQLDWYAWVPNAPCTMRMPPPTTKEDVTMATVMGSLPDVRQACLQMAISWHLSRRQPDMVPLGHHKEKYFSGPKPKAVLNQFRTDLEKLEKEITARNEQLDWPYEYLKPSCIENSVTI
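Hydroperoxide product was detected by ferrous iron/xylenol orange as the 573 to 405 nm absorbance ratio. Arachidonic acid at 40 uM (final) was turned over for 30 min at room temperature by 150 nM human 12hLO, pH 7.0 Hepes buffer, after 15 min compound preincubation.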
* hit, by the source's call; i = inactive; u = inconclusive; x = no result given; [ ] = dose if it differs, or a comment. Shown are actives, neighbours in structure and some others; about 5.8% of the full set was active somewhere. Unless noted, calls come from the whole dose curve; as a rule, active = well fitted curve in the direction sought with a large enough effect; inconclusive = small, poorly fitted or top-dose-only effect, or another doubt; inactive = no such curve, though single readings can be large; an effect the other way counts as inactive or inconclusive. Potency is the fitted concentration of half-maximal effect.

SMILES | PINK1 modulator | MCF10A rerep | KB-V1 cytotox | SW480 rerep | KB-3-1 cytotox | ALOX12 inh
CC(C)CC(=O)NC(=S)Nc1ccc(S(=O)(=O)NC(C)(C)C)cc1 | -1% | 5% | 15µM* | 3% | i | -24%
O=C(Nc1cccc([N+](=O)[O-])c1)Nc1cccs1 | 29% | 0.65µM* | i | -9% | i | u
CS(=O)(=O)N1C[C@H]2CCN(C(=O)c3cc(F)ccc3F)C[C@H]21 | x | x | x | x | x | 25%
O=C(CCN1CCC(c2ccccc2)C1)c1cccc2ccccc12 (stereo unspecified) | x | x | x | x | x | 25µM*
S=c1[nH]nc(-c2ccccn2)n1/N=C/c1cccs1 | 5% | -22% | i | -10% | i | -18%
O=C(CCc1ccccc1)OCCN1CCOCC1 | 2% | 1% | i | -14% | i | u
CC(NC(=O)c1ccnc(N(C)C)c1)c1ccc2c(c1)CCC(=O)N2 (stereo unspecified) | x | x | x | x | x | 1%
COc1cccc(/C=N/NC(=O)c2c(C)nc3ccc(Br)cn23)c1O | 1% | -12% | i | 0.65µM* | u | x
CC(SC#N)C(=O)C12CC3CC(CC(C3)C1)C2 (stereo unspecified) | -1% | 18µM* | i | u | 21µM* | -1%
CC(C)CC(OC(=O)CC1Sc2ccccc2NC1=O)C(=O)NC1CCCC1 (stereo unspecified) | 8% | -6% | u | 11% | i | 2%
CCOC(=O)COc1ccc2c(=O)c(Oc3ccc(C(=O)OC)cc3)c(C)oc2c1 | x | x | x | x | x | -4%
CC(=O)Nc1ccc(NC(=O)CCc2ncc(-c3ccc(Cl)cc3)o2)cc1 | x | x | x | x | x | -76%
CCN(CC)c1cc(C)c(/C=C/c2ccnc3ccccc23)cc1C | 0% | x | u | x | 12µM* | x
O=C(COc1ccc2ccccc2c1Br)N1CCN(c2ccccn2)CC1 | -4%[38.3 µM] | 97% | 23µM* | u | u | -20%
CN1CCN(c2ccc(NC(=S)NC(=O)c3cccc4ccccc34)cc2)CC1 | -1% | -12% | i | u | i | 28µM*
Clc1ccc2nc(Nc3ccccc3Cl)nc(-c3ccccc3)c2c1 | 1% | x | i | x | i | -26%
CCn1ccc(C(=O)N2CCCC(c3ccccc3)(c3ccccc3)C2)cc1=O | x | x | x | x | x | 5%
Cc1cccc(N/N=C(\C#N)S(=O)(=O)C(C)(C)C)c1 | 3% | 2% | i | 0% | i | u
NC(=O)c1ccc(COC(=O)c2c(F)cccc2F)cc1 | x | x | x | x | x | 21%
CCOC(=O)c1sc2c(c1C)C(c1cccs1)C1=C(CCCC1=O)N2 (stereo unspecified) | 2% | 9.2µM* | i | u | u | -3%
COCCn1c(-c2ccccc2)cnc1SCC(=O)Nc1cccc2ccccc12 | 3% | u | 5.2µM* | 8% | i | -1%
O=C(Nc1ccc(Br)cn1)Nc1ccccc1Cl | x | x | x | x | x | -1%
O=C(CCN1CCc2ccccc21)c1ccc2c(c1)OCCO2 | 13% | 15% | i | u | u | 94%
COc1ccc(NC(=O)CSc2ccc3c4c(cccc24)C(=O)c2ccccc2-3)cc1 | u | 2.6µM* | u | 12µM* | u | -23%
CCc1nc(CN2CCCC(CO)(CC3CC3)C2)cs1 (stereo unspecified) | x | x | x | x | x | 26%
SMILES | PINK1 modulator | MCF10A rerep | KB-V1 cytotox | SW480 rerep | KB-3-1 cytotox | ALOX12 inh
Cn1nnnc1SCc1nnc(-c2ccccc2Br)o1 | 1% | -3% | i | 1% | i | 0%
COc1cccc(-c2nnc3n2N=C(C(C)(C)C)CS3)c1 | -2% | u | 21µM* | u | u | -19%
CCCC1CCC(c2ccc(-c3ccc(OC(F)F)c(F)c3)cc2)CC1 (stereo unspecified) | x | x | x | x | x | 4%
COc1ccc(-n2ncc3c(NCc4cccs4)ncnc32)cc1 | x | -5% | i | 20% | i | u
Cn1c(SCC(=O)Nc2ccc(Br)cc2F)nc2c(=O)[nH]cnc21 | x | x | x | x | x | 39%
COc1cc(C2CC(=O)Nc3c(-c4ccc(Cl)cc4)nsc32)cc2c1OCO2 (stereo unspecified) | x | x | x | x | x | -8%
COc1ccc(OC)c(CCNC(=O)CS(=O)(=O)Cc2nc(-c3ccccc3C)oc2C)c1 | 1% | 6% | 6.5µM* | -3% | u | 0%
CCOC(=O)C1=C(C)NC2=C(C(=O)CC(C)(C)C2)C1c1ccc(-c2ccccc2)cc1 (stereo unspecified) | x | x | x | x | x | 20%[57.4 µM]
O=C(Cc1cccc(Cl)c1)N1CCC(c2nn(-c3ccc(F)cc3)c(=O)[nH]2)CC1 | x | x | x | x | x | -19%
Cc1cncc2cccc(S(=O)(=O)N3CCCN(C(=O)CN)C[C@@H]3C)c12 | x | x | x | x | x | 4.3µM*
Cc1cc(C)c[n+](C(C)C(=O)c2ccc(-c3ccccc3)cc2)c1 (stereo unspecified) | 2% | 4% | i | 4% | 5.8µM* | -3%
CN(C)S(=O)(=O)c1ccc(C(=O)/C=C/c2cccnc2)cc1 | -2% | 16µM* | u | 21µM* | i | -25%
CN(C)C(=O)c1ccc(NC(=O)c2ccc(-c3ccc(Cl)cc3)o2)cc1 | -1% | 28% | 21µM* | 24% | i | u
COc1cc(S(=O)(=O)N2CCC(O)(c3cccc(C(F)(F)F)c3)CC2)ccc1-n1cnnn1 | 5%[38.3 µM] | 7.3µM* | u | u | i | 15%
O=C(NCCN1CCC(n2c(=O)[nH]c3ccccc32)CC1)c1ccc(C(F)(F)F)cc1C(F)(F)F | 1% | x | 12µM* | x | u | -63%
COc1ccc(C2=Nn3c(nnc3-c3ccccn3)SC2)cc1OC | 1% | -2% | i | -2% | i | -3%
CC1=C(C#N)C(c2cccnc2)C2=C(N1)c1ccccc1C2=O (stereo unspecified) | 2% | 1% | i | -5% | i | 50%
CCCOc1ccc(C2C(=O)N(C3CCCCCC3)CC(=O)N2Cc2ccco2)cc1OC (stereo unspecified) | 4% | 9% | 1.3µM* | 8% | i | 7%
COc1ccc(/C=C/C(=O)c2cc3c(cc2N)OCO3)cc1 | 2% | u | u | u | i | 35µM*
CC(NS(=O)(=O)Cc1ccccc1)C(=O)O (stereo unspecified) | x | x | x | x | x | -3%
COCCN(Cc1nc2ccccc2c(=O)[nH]1)C(=O)c1oc2ccc(F)cc2c1C | x | x | x | x | x | 7%
COc1ccc(-c2nc3c(c(=O)[nH]c(=O)n3Cc3ccccc3)n2Cc2ccccc2)cc1 | -3% | u | 3.7µM* | 3% | u | 0%
COC(=O)C1=C(N)Oc2cc(C)n(Cc3ccccc3)c(=O)c2C1c1ccccc1OC (stereo unspecified) | x | x | x | x | x | -12%

Source: PubChem BioAssay (National Center for Advancing Translational Sciences (NCATS))
